# Screens from PubChem.
# tim23-1 inh: growth inhibitors of tim23-1 mutant yeast; 330,000 compounds, 1.3% hits; inhibition, % at 20 µM; S. cerevisiae tim23-1 growth, BacTiter-Glo luminescence, 24 h; AID 463212;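 active = growth inhibition of the mutant yeast at or above 50%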;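 note: temperature-sensitive mutant grown at 25 °C; plate controls were DMSO-treated mutant yeast for no effect and medium wells lacking yeast for full effect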
# TIM10 inh: growth inhibitors of TIM10 yeast strain. S. cerevisiae TIM10 strain growth, BacTiter-Glo luminescence, 24 h. inhibition, % at 10 µM. 330,000 compounds, 1.4% hits;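 active = inhibition of 40% or more at the single tested concentration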;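 note: wild-type TIM10 isogenic control strain grown at permissive 25 °C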
# EBI2 antag: EBI2 (human) antagonism. P32249. EBI2 beta-arrestin recruitment, luminescence, 7a,25-OHC stimulated. inhibition, % at 5 µM. 360,000 compounds, 0.81% hits. AID 651636; in the data active = inhibition above about 38%;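 note: enzyme fragment complementation signal reports receptor beta-arrestin coupling in cells; 0% = agonist plus DMSO wells and 100% = wells without agonist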
# Target sequence (P32249 whole entry, looked up, the tested form may be a part): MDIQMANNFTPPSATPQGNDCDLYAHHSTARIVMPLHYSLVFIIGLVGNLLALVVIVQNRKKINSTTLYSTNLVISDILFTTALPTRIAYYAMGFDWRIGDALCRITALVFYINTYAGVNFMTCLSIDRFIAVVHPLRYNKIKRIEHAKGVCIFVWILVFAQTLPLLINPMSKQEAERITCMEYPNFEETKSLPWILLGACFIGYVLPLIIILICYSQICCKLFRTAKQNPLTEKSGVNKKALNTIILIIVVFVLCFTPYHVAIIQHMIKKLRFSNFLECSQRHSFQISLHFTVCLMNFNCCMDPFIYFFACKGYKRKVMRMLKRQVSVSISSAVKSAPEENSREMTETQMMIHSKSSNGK
# PfHsp90 set2: reduces growth (ATP signal) of yeast expressing P. falciparum Hsp90 | S. cerevisiae expressing PfHsp90, BacTiter-Glo ATP, 48 h; yeast lacking PDR1 and PDR3 efflux regulators | inhibition, % at 9.4 µM | 310,000 compounds, 0.32% hits;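 active = every replicate shows inhibition above about 80%, whatever the replicate mean, limit read from the data; inconclusive = mean inhibition reaches the set limit but some replicate falls short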;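 note: 0% = DMSO neutral controls and 100% = 20 µM radicicol positive controls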
# tim10-1 inh: growth inhibitors of tim10-1 mutant yeast; 330,000 compounds, 2.2% hits; inhibition, % at 20 µM; S. cerevisiae tim10-1 ts strain growth, BacTiter-Glo, 24 h;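 active = inhibition of at least 40%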;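 note: mutant grown at 25 °C; 0% = DMSO wells with yeast and 100% = wells holding no yeast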
# SKKanGAS inh: blocks kanamycin growth of S. pyogenes SKKanGAS strain; BacTiter-Glo, 6 h; inhibition, % at 7.5 µM; 300,000 compounds, 1.3% hits; AID 1662;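 active = mean replicate score, as percent of positive control median, at least 50; inconclusive = mean below 50 but one replicate at or above 50; inactive = mean and every replicate below 50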;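 note: strain carries kanamycin resistance gene driven by streptokinase promoter and grows in 40 µg/ml kanamycin; loss of luminescence reflects streptokinase promoter inhibition or plain growth inhibition; 0% = median of DMSO wells and 100% = positive control at its reference dose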
# tim10-1 conf: confirmation of tim10-1 mutant yeast growth inhibitors | 7,400 compounds, 56% hits | shares compounds with tim10-1 inh | AID 463213 | S. cerevisiae tim10-1 ts strain growth, BacTiter-Glo, 24 h | inhibition, % at 20 µM;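 active = inhibition of yeast growth at or above a set limit in either of two repeat tests at 20 µM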;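 note: tim10-1 mutant grown at permissive 25 °C to find synthetic lethal compounds; 0% = DMSO yeast wells and 100% = medium wells without yeast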
# TIM10 conf: confirmation of TIM10 yeast growth inhibitors; shares compounds with TIM10 inh; S. cerevisiae tim10 strain growth, BacTiter-Glo luminescence, 24 h; inhibition, % at 10 µM; 4,600 compounds, 63% hits;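 active = inhibition of yeast growth at or above a set limit in either of two replicates at 10 µM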;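 note: this counterscreen used the strain with wild-type TIM10; 0% = yeast with DMSO and 100% = medium wells lacking yeast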
# tim23-1 confirm: tim23-1 yeast growth inhibition, confirmed; shares compounds with tim23-1 inh; S. cerevisiae tim23-1 growth, BacTiter-Glo luminescence, 24 h; inhibition, % at 20 µM; 4,400 compounds, 83% hits;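 active = inhibition above about 39% in either of two replicate wells at 20 µM, limit read from the data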;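 note: temperature-sensitive tim23-1 mutant grown at 25 °C; 0% = DMSO wells with yeast and 100% = medium wells without yeast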
# * = called active by the depositor; ? = inconclusive; / = not tested or not shown. Sampled rows, rich in hits. Any-hit rate of the full collection: about 4.7%.
SMILES,tim23-1 inh,TIM10 inh,EBI2 antag,PfHsp90 set2,tim10-1 inh,SKKanGAS inh,tim10-1 conf,TIM10 conf,tim23-1 confirm
C/C(Cl)=C\Cn1c(N2CCCC2)nc2c1c(=O)n(C)c(=O)n2C,10.1,3.2,1.2,-3.7,10.5,-5.5,/,/,/
O=C(CNc1ccc(Br)cc1)NC(=O)NC1CCCCC1,59.3*,26.4,8.9,-21.4,48.1*,/,36.8*,/,36.6
COc1ccc(C(=O)/C=C/Sc2nc3ccccc3o2)cc1,74.9*,38.2,36.4,4.3,50.4*,11.8,38.3*,/,66.4*
COC(=O)c1ccccc1NC(=O)[C@@H]1CCC(=O)N1C1OC(=O)c2c1ccc(OC)c2OC (some centres not stated),15.4,5.2,-3.3,3.4,5.4,0.8,/,/,/
CCOC(=O)c1c(C)[nH]c(=S)c(C#N)c1-c1ccc(OC)cc1,12.7,13.6,-8.2,9.7,31.9,5.2,/,/,/
O=C(Nc1ncc([N+](=O)[O-])s1)c1ccco1,53.4*,46.2*,-2.6,38.3,40.2*,13.8,39.9*,23.1,47.5*
O=c1c2c3c(sc2ncn1/N=C/c1ccncc1)CCCC3,65.6*,42.8*,26.4,10.2,61.5*,-3.5,62.3*,50.2*,27.0
O=C(NCc1ccccc1)c1cc[n+](CC(=O)c2cccs2)cc1,1.7,-2.8,8.0,13.4,-2.4,5.8,/,/,/
CN(C)c1ccc(/C=C(/C(=O)c2ccc(Cl)cc2Cl)n2cncn2)cc1,54.2*,51.0*,6.8,-8.4,52.8*,5.1,40.7*,-26.4,56.2*
COc1ccc(N(CC(=O)NCCc2ccc(Cl)cc2)S(=O)(=O)c2c(C)[nH]c(=O)[nH]c2=O)cc1,-3.1,4.6,4.2,5.0,-14.1,-6.3,/,/,/
CC(=O)Cc1nsc(NC(=O)c2ccc(-c3ccc(Cl)cc3Cl)o2)n1,56.8*,6.9,20.3,-44.4,46.1*,17.0,35.4*,/,53.2*
CN(CC(=O)Nc1cccc(S(=O)(=O)N(C)C)c1)Cc1ccccc1,6.3,-2.6,-3.0,-45.6,0.6,-3.5,/,/,/
N#C/C(=C\c1cccc(Oc2ccccc2)c1)C(=O)N1CCOCC1,80.1*,82.0*,18.8,99.6*,81.2*,2.1,80.3*,77.5*,76.5*
N/C(Cc1ccc([N+](=O)[O-])cc1)=N\OC(=O)COc1cccc2ccccc12,59.5*,75.6*,10.8,-11.9,64.4*,-9.8,73.2*,72.4*,91.0*
COc1cc(/C=C2\COC/C(=C\c3ccc(O)c(OC)c3)C2=O)ccc1O,68.6*,67.0*,15.2,-4.4,71.3*,15.6,67.7*,61.3*,81.8*
O=C(Nc1ccccc1)c1nnsc1S(=O)c1ccc(Cl)cc1 (configuration not stated),55.6*,93.6*,26.6,106.3*,92.4*,73.0*,91.8*,98.3*,97.5*
O=C(Nc1ccc(Nc2ccccc2)cc1)c1ccc(Cl)c([N+](=O)[O-])c1,73.3*,23.4,4.5,8.0,45.7*,5.7,27.6,/,56.8*
COc1ccc(Cl)cc1C(=O)Nc1ccc(NC(=O)C(C)C)cc1,53.0*,40.7*,4.0,2.2,52.7*,-6.4,45.5*,36.5*,42.1*
CNC(=O)c1ccsc1NC(=O)c1ccc2c(c1)CCCC2,62.8*,53.5*,17.2,12.5,49.4*,-0.3,30.1*,47.4*,72.1*
O=[N+]([O-])c1cnc(Nc2ccc(Cl)cn2)c([N+](=O)[O-])c1,73.1*,49.6*,4.0,-41.1,73.1*,11.1,69.0*,32.8*,81.3*
Cc1cccc(/C(N)=N/OC(=O)C23CC4CC(CC(C4)C2)C3)c1,67.8*,79.8*,13.5,-18.7,55.5*,0.4,57.1*,5.3,65.8*
CCOC(=O)c1sc(NC(=O)c2c(C)nn(Cc3ccccc3)c2C)cc1C,50.1*,61.1*,8.9,19.4,42.6*,/,45.7*,-0.7,51.8*
COC(=O)c1csc2c(C(F)(F)F)cc(N3CCN(C(=O)Nc4ccccc4)CC3)nc12,-6.1,-11.5,11.4,-2.7,-8.6,-3.8,/,/,/
CC(C)CNC(=S)NC(=O)c1csc([N+](=O)[O-])c1,63.1*,37.0,-5.6,-12.2,41.9*,10.7,32.0*,/,64.3*
Cc1ccc(S(=O)(=O)N2C[C@H]3N(C(=O)OC(C)C)N(C(=O)OC(C)C)C[C@H](OC(=O)Nc4cccs4)[C@@]3(O)C2)cc1,/,/,2.6,/,/,/,/,/,/
SMILES,tim23-1 inh,TIM10 inh,EBI2 antag,PfHsp90 set2,tim10-1 inh,SKKanGAS inh,tim10-1 conf,TIM10 conf,tim23-1 confirm
CCC(C(=O)O/N=C(\N)c1cccc(C)c1)c1ccccc1 (configuration not stated),60.9*,53.9*,14.8,19.2,62.6*,1.7,53.4*,-30.3,55.3*
COC(=O)C(C)Oc1ccc(-c2nccc(-c3ccc(F)cc3)n2)cc1 (configuration not stated),18.6,21.3,2.6,-24.4,19.5,-3.2,/,/,/
Nc1ccc(C(=O)NCCCSc2ccccc2)cc1[N+](=O)[O-],-6.8,12.5,7.5,5.9,-18.3,-0.9,/,/,/
O=C(NCCC1=CCCCC1)C1CCCN(S(=O)(=O)c2ccccc2)C1 (configuration not stated),15.9,26.9,-5.2,-49.6,19.1,-5.4,/,/,/
COC(=O)c1c(NC(=O)c2ccc(C(=O)c3ccccc3)cc2)sc2c1CC(C)(C)NC2(C)C,/,/,27.7,/,/,/,/,/,/
CCC(C)c1ccc(NC(=O)NCc2cccnc2)cc1 (configuration not stated),24.3,21.4,0.8,/,35.7,13.5,/,/,/
CCCCOC(=O)Sc1nc2ccccc2o1,74.4*,64.2*,-5.7,-44.5,48.6*,8.6,48.8*,42.8*,44.1*
CC1CC(OC(=O)CN2CCCCC2)CC(C)(C)C1 (configuration not stated),-9.5,0.4,/,/,1.1,4.1,/,/,/
O=C(NC(=S)Nc1ccc2c(c1)OCCO2)c1cccc(Br)c1,51.5*,44.9*,14.7,-31.6,45.4*,-1.3,21.2,-0.4,42.4*
CC(=O)c1sc(-c2ccc(Cl)cc2)cc1N,59.5*,30.7,-7.2,-33.4,50.2*,-10.2,9.2,/,44.8*
COc1ccc(CCNc2oc(-c3ccco3)nc2C#N)cc1,64.1*,52.0*,7.5,-12.5,42.4*,-0.2,-5.2,36.9*,67.9*
O=C(N/N=C/c1cc(Cl)ccc1O)C(=O)Nc1ccccc1OC(F)(F)C(F)F,/,/,39.2,-3.7,/,/,/,/,/
